We go through 40 sequences from the supplement of paper PMC6555819.

This assay concerns VDR:RXRa (NR concentration 270 nM, RXRa partner concentration 90 nM). The assay can be described thus: PBM binding z-score (relative to random genomic background probes); higher = stronger binding; sequences stand for … in GC…GCGATTGACAGCGTAGAATGAAGG
The method, then:
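Protein-binding microarray (Agilent 4x180K custom design, double-stranded 60-nt probes: 5' GC cap, 34-nt variable region, 24-nt constant primer region; full probe sequence given). Purified or IVT nuclear receptor:RXRα heterodimers (3:1 NR:RXRα, mostly 270:90 nM) or homodimers were incubated for 1 h in PBS with 2% milk and no ligand, then detected with Alexa488 antibodies. Fluorescence from o1-orientation probes (~5 replicates averaged) was converted to z-scores against 500 random hg19 background probes. Variable regions are seed direct-repeat (DR0–DR5) sites, all their single-nucleotide variants and half-site ablations.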
The sequence ATATGTAGGTTACATCCGGGCCATTCAGGCTATG yielded a PBM binding z-score of 0.659.
The figure for CAAACTAGGTAACAGAGGTCAAAGTCCGTGCGTA is 5.87; for GGAACGAGGGCAAGTTGGTAGCAGAGTTTGATGG it is 1.03; for AATCCAGGGTCACTAGGCCAGAGTAGGTACGAAT it is 4.31.
Turning to TCTTGTAGATCAAGCAGGTTAAGAGAGCCTGAGT, the PBM binding z-score is 0.331.
ATCCAAAGGTCGTGAGGTGAGTATACAGAAAGGC showed a PBM binding z-score of 3.91.
In turn, CCGAGTAAGTTATGGGGCATTCAGGCAACGGTGA gave a PBM binding z-score of -0.346.
The result for CCTTACGGGTCACTGACAGGTTATAGCTTTTGGA reads 3.56; that for ATATGTAAGTTAAGGGTCATTCAGGTTGGTTCGC, 5.46.
Sequence CGGCCAAGGTCAATGCTAGGTCAGTGAAAGCATT returned a PBM binding z-score of 4.95.
TGAAAGAGGTTATAAGATCAGGGAACGTTGCAAA: the PBM binding z-score is 0.894.
Take CGTACAAGGTCAAGGTCAGTGAAAGAGACTCGAA: the PBM binding z-score was 4.98.
The figure for TCTTGTAGATCAGCAGGCTAAGAAAGCTGGCCAA is -0.106.
GGAACGAGGGCAAGTAGATAGCAGAGTTTGATGG yielded a PBM binding z-score of 0.536.
On to TCATATAGGTAATACAGGTGAATGTCGGCATCTA, for which the PBM binding z-score worked out at 1.3.
GCGACTGGGGCAAAGCAGGTTACAATAAGGTTGG showed a PBM binding z-score of 0.294.
The result for GCATATAGGTAATACAAGGTGGAAGTCCGATTGT reads -0.118; that for CAACCTAGGTCAGGGCCAGTATAGGAGGAACGTT, 0.746; that for ATCTCTAGGTAAAGTTCCGTGAAAGATCGATAGA, 0.335.
The result for CCTTACGGGTCAAGGTTAGAGCACGGGTGGTACG reads 3.08; that for CATAGCAGGCCAGGGTCACTCAAGCATTTCGCTT, 2.92.
With CGTCAAAGTCCAACTAAGGTAACGTAAAGCACGC, the PBM binding z-score was 0.393.
Turning to TAGCCTAGGTCACTCAGGGGCCAGTATAGAAAGC, the PBM binding z-score amounted to 2.42.
The figure for TCTATTAGTTGAAGGGCAAGCGACGAGTCCGTTT is 0.979.
The figure for TCGCCTAGGTCATTGGGCCAGTATAGTACGCATC is 2.23; for ACTAGCAGGCCACGTTTGGGTCACTCAAACAAAG it is 0.312; for TAGCCTAGGTCATGCGTGCCAGTATAGTGTCGGC it is 2.31.
As to CATATAGGGTCAGCTAGGCCAGAGTAGGGACGGC, the PBM binding z-score was 3.7.
The result for TCTCGCAGGACACGAAAGGTCAGAGCTCGACATC reads 2.89; that for GCAGACAGGTGAAACGCAGTTAACTCAGGGTGGC, -0.561.
The result for ATCGAAAGGTCGTGAGGTGAGTAAACAGAAAGGC reads 3.3; that for CCGACTGGGGCAAAGGTTACCCTACTCAGTACGA, 1.23; that for CCGACTGGGGCAGACAGGTTACCATACCATCCGG, -0.343.
Sequence TCTATTAGTTGATTAGGGCTACCGAAACAGCGGA gave a PBM binding z-score of 0.473.
The figure for TCATATAGGTAAAAGGTGTAAGTCGGTGTGGTAA is 0.727; for ATCTCTAGCTAAAGTTCAGTGAAAGATCGATAGA it is 1.49; for CGTCCAAGGTCGAGGTCAGTGAAAGAGACTCGAA it is 3.73.
The result for GCATATAGGTAATACAAGGTTAAAGTCCGATTGT reads 1.6; that for CAAACTAGGTCAAGAGGTCCAAGTCCGCTTCCCG, 4.71.
ACTTTTAGTTGACTTAGGGCAACCGATACGACGC: the PBM binding z-score worked out at 0.839.
